# Screening results deposited in PubChem by National Center for Advancing Translational Sciences (NCATS).
# ALDH1A1 block = qHTS Assay for Inhibitors of Aldehyde Dehydrogenase 1 (ALDH1A1). AID 1030, 2008. Purified ALDH1A1, NADH fluorescence, propionaldehyde substrate. 220,000 compounds, 7.3% hits. Potency, µM (titrated, usually from 75.3 µM), inactives show at the highest dose activity, negative = inhibition, actives largely listed as inhibitors. Aldehyde dehydrogenase 1A1 (Homo sapiens), P00352;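 further: potency means the concentration at half of the fitted maximal effect; plate controls were no enzyme wells and a reference inhibitor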
# Target sequence (P00352 whole entry, looked up): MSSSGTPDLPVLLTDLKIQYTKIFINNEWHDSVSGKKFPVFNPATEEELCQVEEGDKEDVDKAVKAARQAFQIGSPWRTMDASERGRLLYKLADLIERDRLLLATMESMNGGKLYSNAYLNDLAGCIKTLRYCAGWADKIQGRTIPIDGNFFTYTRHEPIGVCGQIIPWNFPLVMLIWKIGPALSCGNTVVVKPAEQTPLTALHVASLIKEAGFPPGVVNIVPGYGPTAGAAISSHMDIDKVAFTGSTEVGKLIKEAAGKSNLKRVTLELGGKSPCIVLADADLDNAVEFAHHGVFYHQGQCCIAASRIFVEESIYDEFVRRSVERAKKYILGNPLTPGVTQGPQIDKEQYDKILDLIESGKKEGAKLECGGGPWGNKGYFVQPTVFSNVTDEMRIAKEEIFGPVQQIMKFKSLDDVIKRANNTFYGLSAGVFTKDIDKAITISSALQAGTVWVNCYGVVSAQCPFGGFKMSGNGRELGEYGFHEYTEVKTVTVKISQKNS
# PNC assembly inh = High Content Assay for Compounds that inhibit the Assembly of the Perinucleolar Compartment. PC3M PTB-GFP, PNC prevalence imaging, 16 h; stronger effect = lower value. activity change (PNC), negative = inhibition, % at 10 µM. AID 2417, 2010. 140,000 compounds, 3.1% hits;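 active means readout at or below -70, meaning at least 70% loss of cells showing the perinucleolar compartment, a nuclear body marking cancer cells; inconclusive means readout between -30 and a set limit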;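 further: plate controls were DMSO wells for no effect and camptothecin positive control wells for full effect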
#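 Read-out is percentage of cells bearing a perinucleolar compartment, from automated 20x imaging of fixed, Hoechst-stained PC3M PTB-GFP cells. Cells were seeded 4 h, then exposed 16 h to compound (23 nl of library stock) in duplicate plates.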
# HPGD inh = qHTS Assay for Inhibitors of HPGD (15-Hydroxyprostaglandin Dehydrogenase); 150,000 compounds, 4.3% hits; AID 894, 2007; 15-hydroxyprostaglandin dehydrogenase [NAD(+)] (Homo sapiens), P15428; purified HPGD, NADH fluorescence kinetic, PGE2 substrate; Potency, µM, without a hit: top-dose activity change, negative = inhibition, hits mostly inhibitors; further: potency means the concentration at half of the fitted maximal effect
#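 NADH formation kinetics: reaction with 30 uM PGE2 and 1 mM NAD+ (final), 20 nM enzyme, Tris-HCl pH 8 with Tween 20, after 15 min compound preincubation at room temperature. Fluorescence change, last versus first of five reads.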
# * marks the source's active call; other numbers are inactive results; ? = inconclusive; nt = not tested or not shown; [ ] = remark or other dose. Rows were chosen to be rich in hits. Some 11% of all compounds tested hit in one or more screens of this group. Unless noted, the call rests on the fitted dose curve; in most records, active means well fitted inhibition curve with a large enough effect (not every such curve was filed as active); inconclusive means small, poorly fitted or top-dose-only effect, or another doubt; inactive means no such curve, though single readings can be large or run the other way. Unless noted, on the % scale 0 is the no-effect control and ±100 the full control effect.
SMILES,ALDH1A1 block,PNC assembly inh,HPGD inh
O=C(Nc1ccc(N2CCCCC2)c(Cl)c1)c1cccnc1,?,?,-13%
Cc1cccc2sc(N)nc12,?,nt,0%
O=C(CNc1ccc(Br)cc1)c1ccccc1,20µM*,95,-17%
O=C(CSc1nnnn1-c1cccc2c1CCCC2)N1CCCCC1,32µM*,?,?
CNCc1ccccc1OCC(=O)Nc1ccccc1OC,5%,-26,-6%
CC(C)NCC1CCc2cc(CO)c([N+](=O)[O-])cc2N1 (stereo unspecified),4%,nt,nt
Cc1ccccc1NC(NC(=O)OCCn1c([N+](=O)[O-])cnc1C)C(Cl)(Cl)Cl (stereo unspecified),-9%,24,-17%
COc1cnc(-c2ccccn2)nc1Sc1ccccc1,10µM*,nt,nt
CCOC(=O)C1(C)/C(=N/Nc2ccc(S(N)(=O)=O)cc2)C(=O)C(=O)N1c1ccccc1 (stereo unspecified),18µM*,nt,nt
Cc1cc(C(=O)COC(=O)c2ccc([N+](=O)[O-])o2)c(C)n1CC1CCCO1 (stereo unspecified),16µM*,nt,nt
CC1CCN(c2ccc(N3C(=O)C4CCCCC4C3=O)cc2[N+](=O)[O-])CC1 (stereo unspecified),-12%,64,-7%
O=C(O)CCCCCN1C(=O)/C(=C\c2ccncc2)SC1=S,-3%,-90*,-22%
CCCNC(=O)C/C(C)=N/NC(=O)COc1ccc(C)cc1Br,2%,?,?
O=C1c2ccccc2C(=O)N1CC1CCCO1 (stereo unspecified),-10%,-18,-4%
CN1CCN(C(=O)CNc2ccc(C(F)(F)F)cc2[N+](=O)[O-])CC1,3%,nt,nt
Cc1ccccc1OCC(=O)N/N=C/c1ccc(Sc2nc3ccccc3s2)o1,-5%,18,-18%
COc1ccc(C(=O)O)c(O)c1OC,-2%,nt,-7%
COC(=O)[C@@H]1C[C@@H]2CC[C@@H](O)C[C@@H]2N1Cc1ccc(N2CCN(C)CC2)cc1,?,nt,-3%
CC(=O)NC1C(OCc2ccccc2)OC2COC(C)(C)OC2C1O (stereo unspecified),3%,nt,nt
COc1ccc(S(=O)(=O)NN=C2CCCC2)cc1,?,61,0%
Cc1ccc2c(c1)nnn2C1CCN(C(=O)NC23CC4CC(CC(C4)C2)C3)CC1,18%,27,-3%
C/C(=N\NC(=O)c1sccc1-n1cccc1)c1cccs1,-3%,nt,nt
Cc1c(Cl)c([N+](=O)[O-])nn1CC(=O)Nc1ccc2c(c1)OCO2,-4%,12,-7%
O=C(c1c[nH]c2ccccc2c1=O)N1CCCCCC1,13%,nt,nt
C=CCOc1c(Br)cc(CNn2cn[nH]c2=S)cc1OC,8%,nt,nt
SMILES,ALDH1A1 block,PNC assembly inh,HPGD inh
CCOC(=O)/C(C#N)=C\c1cn(C)c2ccccc12,-1%,nt,nt
COCCOC(=O)/C(C#N)=C/c1cn(Cc2ccccc2)nc1-c1cccnc1,20µM*,nt,nt
O=C(NCc1ccc(Cl)cc1)C(=O)NCC1OCCN1S(=O)(=O)c1cccs1 (stereo unspecified),?,-12,-2%
CCCN(CCC)C(=O)COc1cc(=O)n(CC)c2ccccc12,-7%,-19,25µM*
O=C(CCS(=O)(=O)c1cc(Br)cc2c1N(C(=O)C1CC1)CC2)N1CCN(c2ccccn2)CC1,1%,nt,nt
CCOC(=O)C1=C(C)N(C)C(=S)NC1c1ccc(Cl)cc1Cl (stereo unspecified),1%,?,-6%
O=C(N/N=C/c1cccc([N+](=O)[O-])c1)C1CC(=O)N(c2ccc(F)cc2)C1 (stereo unspecified),-10%,-24,-8%
CN(C)c1ccc(C=C2C(=O)OC(C)(C)OC2=O)cc1,0.79µM*,nt,nt
CC(C)CC(=O)O/N=C1\C(=O)N(Cc2ccc(Cl)cc2)c2ccc([N+](=O)[O-])cc21,?,14,14µM*
CC(=O)c1cccc(S(=O)(=O)NC2CCCCCC2)c1,10µM*,20,-14%
CCSc1nc2c(c(=O)[nH]c(=O)n2C)n1CC(O)COc1ccccc1C (stereo unspecified),28µM*,?,14µM*
O=[N+]([O-])c1ccc(Cl)c(/C=N/n2c(-c3cccnc3)n[nH]c2=S)c1,7.9µM*,3,8.9µM*
COc1ccccc1C1Nc2cccc3cccc(c23)N1,?,40,?
O=C(CSc1nccc(=O)[nH]1)N1N=C2/C(=C/c3ccco3)CCCC2C1c1ccco1 (stereo unspecified),14µM*,nt,nt
C=C1CCO[C@@]2([C@H](O)[C@@](C)(O)CO)NC(=O)[C@]1(O)NC2=O,7%[13.5 µM],nt,-8%
CCC(C)(C)n1nnnc1CN1CCN(C(c2ccccc2)c2ccccc2)CC1,25µM*,162,-12%
CC(c1c(O)c2ccccc2[nH]c1=O)C1(C)CCC(O)C(C)(C)O1 (stereo unspecified),0%,nt,nt
COc1ccc(C(c2nnnn2CCc2ccccc2)N2CCN(C3CCCC3)CC2)cc1 (stereo unspecified),-6%,48,nt
O/N=C\c1ccc(-c2ccccc2)o1,2%,?,14µM*
Nc1nc(N)c2[nH]cnc2n1 (tested in a mixture with another compound),11%[13.5 µM],nt,-9%
O=C(Cc1ccccc1)N/N=C/c1ccc2cccc(O)c2n1,-12%,nt,nt
CN(C)/C=C/C(=O)c1cnc(-c2ccccc2Cl)s1,7.1µM*,nt,nt
COC1/C=C/OC2(C)Oc3c(C)c(O)c4c(O)c(c(/C=N/N5CCN(C)CC5)c(O)c4c3C2=O)NC(=O)/C(C)=C/C=C/C(C)C(O)C(C)C(O)C(C)C(OC(C)=O)C1C (stereo unspecified),-2%,nt,-16%
Cc1nc(-c2noc(-c3ccc(Cl)cc3)n2)c(C(F)(F)F)o1,16%,nt,nt
COC(=O)c1cccnc1NC(=S)NNC(=O)c1ccccc1,?,-1,25µM*
SMILES,ALDH1A1 block,PNC assembly inh,HPGD inh
COc1cccc(NS(=O)(=O)c2ccc3c(c2)C2C=CCC2C(c2ccc(C(=O)O)cc2)N3)c1 (stereo unspecified),20µM*,23,-28%
O=C(COc1cccc2ccccc12)NCc1cccnc1,-8%,nt,nt
CCOc1ncccc1C(=O)NCc1ccccc1Cl,-8%,nt,nt
Cc1ccc(-n2nnnc2SCn2nnc3ccccc3c2=O)cc1,?,?,-24%
CC(C)c1ccc(N2CC(C)(C)C2=O)cc1,-1%,nt,nt
CCOCCCNS(=O)(=O)c1ccc(OC)c(Cl)c1Cl,2.2µM*,20,-14%
CCCCCCCCOC(=O)CCc1c(C)[nH]c(=S)[nH]c1=O,2µM*,20,-9%
CCN(CC)C1CCS(=O)(=O)C1 (stereo unspecified),13%,nt,nt
COc1ccc(CNC(=O)CN(C(=O)Cn2nnc(-c3ccccc3F)n2)c2ccc(C)cc2)cc1,8.9µM*,nt,nt
Cc1ccc(-n2nnnc2SCC(=O)N2CCc3ccccc3C2)cc1,?,-100*,-16%
Cc1ccc(/C=C/c2nc3ccccc3c(=O)n2CCc2ccccc2)cc1,13%,-83*,-17%
C=C(C)Cn1cnc2c(oc3nc4c(cc32)CCCC4)c1=O,1µM*,nt,nt
COC(=O)[C@@]1(Cc2ccccc2)[C@H]2c3cc(C(=O)N(C)C)n(Cc4c(CO)[nH]cc(C)c4=O)c3C[C@H]2CN1C(=O)c1ccccc1,-4%,nt,-7%
CN(C)S(=O)(=O)c1cc(NC(=O)COC(=O)CCSc2ccc(Cl)cc2)ccc1Cl,?,-88*,-13%
c1cncc(-c2noc(CC3CCCCC3)n2)c1,0%,5,-2%
CCCCCCCCCCCCCCCC(=O)NCC(=O)O,-1%,nt,-2%
